# Assay outcomes deposited in PubChem by National Center for Advancing Translational Sciences (NCATS).
# Abeta rescue: restores growth of yeast expressing A-beta42 peptide | AID 1347071 | yeast expressing A-beta42, growth rescue, OD600, 48 h; response scale: 0% DMSO, 100% iron-clioquinol control | Potency, µM (titrated, usually from 46.1 µM), usual class: activators | 0.063% of 410,000 active; also: nearly all actives have a fitted effect of over 55% in size
#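 Yeast A-beta toxicity model in growth medium with pinned compounds, 48 h at 30 C; growth read as absorbance at 600 nm. Normalized to FeCl3/clioquinol equimolar mix (positive) and DMSO (negative).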
# aSyn rescue: rescues yeast growth from alpha-synuclein toxicity | Yeast expressing alpha-synuclein, growth rescue, BacTiter-Glo, 24 h | Potency, µM (doses to about 46.1 µM), for inactives: at the highest dose growth rescue (activation), most hits filed as activators | 0.14% of 370,000 active; also: % of control where 0% means no effect; nearly all actives have a fitted effect of over 65% in size
#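 Screening used galactose-induced yeast with toxic alpha-synuclein levels, exposed to compound for 24 hr at 30 deg C. Cell growth, read with BacTiter-Glo luminescence, gave the measured signal.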
# FUS suppressor: suppressors of FUS proteinopathy in yeast | S. cerevisiae FUS-expressing, growth rescue, OD600, 24 h | Potency, µM (doses to about 76.6 µM), actives largely listed as activators | 0.24% of 390,000 active | AID 1347120;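 also: plate controls were DMSO vehicle for no effect and reference control for full effect; nearly all actives have a fitted effect of over 55% in size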
#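 Toxicity suppression screen in FUS-yeast. Cells induced with 2% galactose, starting OD 0.005, treated 24hr at 30C with compounds at multiple final concentrations; growth by OD600.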
# TDP43 rescue: rescues yeast growth from TDP-43 toxicity; TDP-43 expressing yeast growth rescue, BacTiter-Glo, 24 h; Potency, µM (doses to about 46.1 µM), for inactives: at the highest dose growth rescue (activation), most hits filed as activators; 1.8% of 410,000 active; also: % of control where 0% means no effect; nearly all actives have a fitted effect of over 50% in size
#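 Readout is BacTiter-Glo luminescence of cell growth, so inhibitors register as activators. TDP-43-expressing yeast at OD600=0.02 in galactose medium, after raffinose pregrowth to mid-log, were incubated with compound for 24 hr at 30 deg C.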
# Active calls of the source: *; i = inactive; ? = inconclusive; · = no result given; [ ] = dose if it differs, or a comment. Only some compounds are listed: those with a hit (about 2.1% of all), similar ones and a draw of the others. Calls follow the shape of the dose curve; as a rule, active = well fitted curve in the direction sought with a large enough effect; inconclusive = small, poorly fitted or top-dose-only effect, or another doubt; inactive = no such curve, though single readings can be large; an effect the other way counts as inactive or inconclusive. Potency is read from the fitted curve at half-maximal effect.
SMILES,Abeta rescue,aSyn rescue,FUS suppressor,TDP43 rescue
Cc1ccc(C(=O)O/N=C(\N)c2ccccn2)cc1C,i,-17%,i,10µM*
O=C(NCc1ccco1)c1ccc(C(=O)NCc2ccco2)cc1,i,-3%,·,13%
Cc1ccc(NCc2cccn2-c2nnc(N3CCC(C(=O)NCCc4ccc(Cl)cc4)CC3)s2)cc1,?,·,?,35µM*
Oc1ccc(Cl)cc1N=Nc1ccccc1,i,7%,i,-2%
COc1ccc(Nc2nc(N)nc(CSC(=S)N3CCN(c4ccccc4)CC3)n2)cc1,i,11%,?,18µM*
COc1ccc(C(=O)OC2=C(C(=O)c3ccccc3)N(C)S(=O)(=O)c3ccccc32)cc1OC,i,·,i,2%
c1ccc(CSc2nnc(-c3cccnc3)o2)cc1,i,0%,i,14µM*
N=c1c2c(ncn1CCN1CCOCC1)Oc1ccc3ccccc3c1C2c1ccccc1 (stereo unspecified),i,·,i,-26%
CCc1nc2c(OCC(=O)c3ccc(Cl)cc3Cl)cccn2c1N(C)C(=O)c1ccncc1,i,-5%,i,9%
O=C(NCC1CCCCC1)c1ccc2nc([C@H]3C[C@H](O)[C@@H](CO)O3)[nH]c2c1,i,-4%,i,20%
c1csc(-c2csc(-c3cccs3)n2)c1,i,0%,i,13µM*
O=C(c1ccc(N2CCCC2=O)cc1)N1CCN(c2ccc(Cl)cc2)CC1,i,9%,i,?
CCOC(=O)c1nc(N2CCN(C(=O)OCC)CC2)c2c3c(sc2n1)CCCC3,i,16µM*,i,-14%
CC(=O)Oc1ccccc1-c1nc(/C=C/c2ccccc2)no1,i,-14%,i,18µM*
Cc1ccc(Nc2nc(N3CCOCC3)nc(N3CCOCC3)n2)cc1C,?,8%,i,13µM*
Clc1ccc2c(c1)C1OCCC1C(c1ccco1)N2 (stereo unspecified),i,-1%,i,17%
O=C(NCc1ccc(F)cc1)c1cc(C2CCCN(C(=O)CCCc3ccccc3)C2)on1 (stereo unspecified),i,12%,?,18µM*
Cc1ccc(/C(N)=N/OC(=O)Cc2cccc3ccccc23)cc1,i,-20%,i,14µM*
O=C(Nc1cccnc1)c1ccccc1Cl,i,1%,i,1%
O=C(Nc1ccccc1C(=O)Nc1ccc(Br)cn1)c1ccccc1Cl,i,2%[1.84 µM],i,20µM*
CC1(c2cc([N+](=O)[O-])cc([N+](=O)[O-])c2)CC(C)(C)N(C(=O)c2ccccc2)c2ccccc21 (stereo unspecified),i,-15%,i,25µM*
CCOC(=O)C1=C(c2ccccc2)NC(N)=NC1c1ccc(OCc2ccc(C(=O)OC)cc2)cc1 (stereo unspecified),i,-8%,25µM*,-15%
O=C(Cn1cnc([N+](=O)[O-])c1)c1ccc(Cl)cc1,i,0%,i,16µM*
Cc1nc(-c2ccccc2)sc1-c1ccn[nH]1,i,-20%,i,14µM*
CCS(=O)(=O)c1ncc(Cl)c(C(=O)N2CCN(c3ccc(OC)cc3)CC2)n1,i,·,i,13µM*
SMILES,Abeta rescue,aSyn rescue,FUS suppressor,TDP43 rescue
CCOc1ccc(S(=O)(=O)N2CCCC2)cc1,i,10%,i,-3%
c1ccc(OCCNc2ccn3nc(-c4ccccc4)cc3n2)cc1,i,3%,i,27%
O=C(Nc1cccc2ccccc12)c1ccco1,i,-2%,i,16µM*
Clc1ccc(Nc2nc(-c3cccnc3)cs2)cc1,i,-7%,i,19%
O=C(Nc1nc(-c2ccccc2)cs1)C1COc2ccccc2O1 (stereo unspecified),i,-12%,i,11µM*
Cc1cccc(N2C(=O)C(O)=C(C(=O)c3cccs3)C2c2ccc(C(C)C)cc2)n1 (stereo unspecified),i,-27%,i,28µM*
COC(=O)c1ccc(C2C=C(c3ccc(Cl)cc3)Nc3nc4ccccc4n32)cc1 (stereo unspecified),i,·,i,10µM*
CCC1CCc2c(sc(N)c2C(N)=O)C1 (stereo unspecified),i,-10%,·,3%
CCc1ccc(N=c2c([N+](=O)[O-])nn(-c3ccc4c(c3)OCCO4)n2O)cc1,?,0%,i,20µM*
c1ccc(-c2noc(CSc3nnnn3C3CCCCC3)n2)cc1,i,3%,i,13µM*
O=C(COC(=O)/C=C/c1ccc(Cl)c(Cl)c1)NC1CC1,i,24%,·,10µM*
COc1ccc(OCC#CCN2CC(C)OC(C)C2)cc1 (stereo unspecified),i,-13%,i,-11%
CC(C)Cc1ccc(-c2cc(=O)[nH][nH]2)cc1,i,6%,i,20µM*
COc1cc(-c2cnc3c(NC=O)cc(-c4cccc(C(F)(F)F)c4)cn23)cc(OC)c1OC,i,11%,?,0%
Cc1ccc(-c2nc3ccc(Br)cn3c2Cc2cccc(Cl)c2)cc1,i,12%,i,28µM*
C/C(=N/NC(=O)c1ccncc1)c1cc2ccc(O)cc2oc1=O,i,-1%,·,4%
CC1CC(C)CN(S(=O)(=O)c2ccc3c(c2)CC(C)N3C(=O)C2CCC2)C1 (stereo unspecified),i,-1%,i,18%
COC(=O)[C@]12C[C@H](CC(=O)NCC3CCCCC3)C(=O)N(Cc3cccc4ccccc34)C1=C[C@H](C(C)(C)C)O[C@@H]2C,·,·,i,·
CC1(C)CC(=O)c2cc(C(=O)NCCc3ccccc3)c(=O)[nH]c2C1,·,0%,·,·
CCCN1C(=O)C(O)(CC(=O)c2ccc(CC)cc2)c2ccccc21 (stereo unspecified),i,·,i,15%
CCc1cccc(C)c1NC(=O)CN1CCN(S(=O)(=O)c2ccc(C(C)(C)C)cc2)CC1,i,17%,35µM*,-9%
CCc1c(C)nc2nncn2c1NCc1ccc(OC)cc1,i,·,i,27%
CCCCn1nnnc1NCc1ccc(N2CCCC2)cc1,i,-3%,28µM*,-1%
CCSc1nc(N)nc(-c2cccs2)c1C#N,i,-18%,i,22µM*
Cc1ccc(S(=O)(=O)c2nnn3c2nc(N2CCC(C(N)=O)CC2)c2cc(Cl)ccc23)cc1C,i,·,25µM*,10%
O=C(NCCc1csc(-c2ccc(C(F)(F)F)cc2)n1)c1ccccc1Cl,i,·,i,?
COc1c(F)cccc1C1=CC(=O)C[C@H](c2ccc(F)cc2)C1,i,5%,i,18µM*
Cc1cccc(Nc2cc(C)nc3nc(Cc4ccc(Cl)cc4)nn23)c1,i,·,i,?
Cc1cccc(OCC(=O)N(C)c2c(N)n(Cc3ccccc3)c(=O)[nH]c2=O)c1C,i,-1%,i,-6%
CCC(C)(C)c1ccc(Oc2cccc(C(=O)O)c2)cc1,i,0.89µM*,i,-29%
